Source: the supplement of paper PMC4466140

The binders below were run against AgAbp1 (assay: SPOT peptide array binding signal intensity (averaged, normalized) (arbitrary units (background-subtracted, floor 0; scale differs between SH3 domains)); higher = stronger binding of the SH3 domain to the peptide).
Method in brief: (§1)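 Binding signal refers to normalized, background-subtracted spot intensity averaged over replicates, expressed in arbitrary units that differ between domains. GST-fused SH3 domains from four yeast species were incubated at 10 μg/ml overnight at 4°C on cellulose membranes of synthetic 15-mer peptides with cysteines replaced by serines. Bound protein was detected with anti-GST antibody, an HRP anti-mouse secondary and luminol, and quantified with Genespotter.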

Row | Binder | SPOT peptide array binding signal intensity
1 | SSSSSPPPLPTRRDH | ≤ 0

The binders below were run against AgBbc1 in the same assay as above.
Method in brief: as §1

Row | Binder | SPOT peptide array binding signal intensity
2 | SSSSSPPPLPTRRDH | 364

Each binder was assayed against AgBem1-D1 in the same assay as above.
Method in brief: as §1

Row | Binder | SPOT peptide array binding signal intensity
3 | SSSSSPPPLPTRRDH | 2

The binders below were run against AgBzz1-D1 in the same assay as above.
Method in brief: as §1

Row | Binder | SPOT peptide array binding signal intensity
4 | SSSSSPPPLPTRRDH | 26

The binders below were run against AgBzz1-D2 in the same assay as above.
Method in brief: as §1

Row | Binder | SPOT peptide array binding signal intensity
5 | SSSSSPPPLPTRRDH | 19.5

The binders below were run against AgCyk3 in the same assay as above.
Method in brief: as §1

Row | Binder | SPOT peptide array binding signal intensity
6 | SSSSSPPPLPTRRDH | 1.5

Each binder was assayed against AgFus1 in the same assay as above.
Method in brief: as §1

Row | Binder | SPOT peptide array binding signal intensity
7 | SSSSSPPPLPTRRDH | 15.5

These binders were tested against AgHof1 in the same assay as above.
Method in brief: as §1

Row | Binder | SPOT peptide array binding signal intensity
8 | SSSSSPPPLPTRRDH | 59

These binders were tested against AgHse1 in the same assay as above.
Method in brief: as §1

Row | Binder | SPOT peptide array binding signal intensity
9 | SSSSSPPPLPTRRDH | 18.5

What follows are binders tested against AgLsb1 in the same assay as above.
Method in brief: as §1

Row | Binder | SPOT peptide array binding signal intensity
10 | SSSSSPPPLPTRRDH | 180

What follows are binders tested against AgLsb4 in the same assay as above.
Method in brief: as §1

Row | Binder | SPOT peptide array binding signal intensity
11 | SSSSSPPPLPTRRDH | 6800

What follows are binders tested against AgMyo5 in the same assay as above.
Method in brief: as §1

Row | Binder | SPOT peptide array binding signal intensity
12 | SSSSSPPPLPTRRDH | 586

The binders below were run against AgNbp2 in the same assay as above.
Method in brief: as §1

Row | Binder | SPOT peptide array binding signal intensity
13 | SSSSSPPPLPTRRDH | 16

Each binder was assayed against AgRvs167 in the same assay as above.
Method in brief: as §1

Row | Binder | SPOT peptide array binding signal intensity
14 | SSSSSPPPLPTRRDH | 627

These binders were tested against AgSho1 in the same assay as above.
Method in brief: as §1

Row | Binder | SPOT peptide array binding signal intensity
15 | SSSSSPPPLPTRRDH | 19

These binders were tested against AgSla1-D1-D2 in the same assay as above.
Method in brief: as §1

Row | Binder | SPOT peptide array binding signal intensity
16 | SSSSSPPPLPTRRDH | ≤ 0

Each binder was assayed against AgSla1-D3 in the same assay as above.
Method in brief: as §1

Row | Binder | SPOT peptide array binding signal intensity
17 | SSSSSPPPLPTRRDH | ≤ 0

Each binder was assayed against CaAbp1-D1 in the same assay as above.
Method in brief: as §1

Row | Binder | SPOT peptide array binding signal intensity
18 | SSSSSPPPLPTRRDH | 7.5

The binders below were run against CaAbp1-D2 in the same assay as above.
Method in brief: as §1

Row | Binder | SPOT peptide array binding signal intensity
19 | SSSSSPPPLPTRRDH | ≤ 0

The binders below were run against CaBbc1 in the same assay as above.
Method in brief: as §1

Row | Binder | SPOT peptide array binding signal intensity
20 | SSSSSPPPLPTRRDH | 378

Each binder was assayed against CaBem1-D1 in the same assay as above.
Method in brief: as §1

Row | Binder | SPOT peptide array binding signal intensity
21 | SSSSSPPPLPTRRDH | 4

Each binder was assayed against CaBzz1-D1 in the same assay as above.
Method in brief: as §1

Row | Binder | SPOT peptide array binding signal intensity
22 | SSSSSPPPLPTRRDH | 139

What follows are binders tested against CaBzz1-D2 in the same assay as above.
Method in brief: as §1

Row | Binder | SPOT peptide array binding signal intensity
23 | SSSSSPPPLPTRRDH | ≤ 0

What follows are binders tested against CaCyk3 in the same assay as above.
Method in brief: as §1

Row | Binder | SPOT peptide array binding signal intensity
24 | SSSSSPPPLPTRRDH | 2

Each binder was assayed against CaFus1 in the same assay as above.
Method in brief: as §1

Row | Binder | SPOT peptide array binding signal intensity
25 | SSSSSPPPLPTRRDH | 26

The binders below were run against CaHof1 in the same assay as above.
Method in brief: as §1

Row | Binder | SPOT peptide array binding signal intensity
26 | SSSSSPPPLPTRRDH | 24.5

Each binder was assayed against CaHse1 in the same assay as above.
Method in brief: as §1

Row | Binder | SPOT peptide array binding signal intensity
27 | SSSSSPPPLPTRRDH | 114

What follows are binders tested against CaLsb1 in the same assay as above.
Method in brief: as §1

Row | Binder | SPOT peptide array binding signal intensity
28 | SSSSSPPPLPTRRDH | 19.5

The binders below were run against CaLsb4 in the same assay as above.
Method in brief: as §1

Row | Binder | SPOT peptide array binding signal intensity
29 | SSSSSPPPLPTRRDH | 8630

These binders were tested against CaMyo5 in the same assay as above.
Method in brief: as §1

Row | Binder | SPOT peptide array binding signal intensity
30 | SSSSSPPPLPTRRDH | 6.5

These binders were tested against CaNbp2 in the same assay as above.
Method in brief: as §1

Row | Binder | SPOT peptide array binding signal intensity
31 | SSSSSPPPLPTRRDH | 24.5

What follows are binders tested against CaRvs167 in the same assay as above.
Method in brief: as §1

Row | Binder | SPOT peptide array binding signal intensity
32 | SSSSSPPPLPTRRDH | 1510

Each binder was assayed against CaRvs167-3 in the same assay as above.
Method in brief: as §1

Row | Binder | SPOT peptide array binding signal intensity
33 | SSSSSPPPLPTRRDH | 7.25

Each binder was assayed against CaSho1 in the same assay as above.
Method in brief: as §1

Row | Binder | SPOT peptide array binding signal intensity
34 | SSSSSPPPLPTRRDH | 6.5

What follows are binders tested against CaSla1-D1-D2 in the same assay as above.
Method in brief: as §1

Row | Binder | SPOT peptide array binding signal intensity
35 | SSSSSPPPLPTRRDH | 76

Each binder was assayed against CaSla1-D3 in the same assay as above.
Method in brief: as §1

Row | Binder | SPOT peptide array binding signal intensity
36 | SSSSSPPPLPTRRDH | 3.25

The binders below were run against ScAbp1 in the same assay as above.
Method in brief: as §1

Row | Binder | SPOT peptide array binding signal intensity
37 | SSSSSPPPLPTRRDH | ≤ 0
